The record followed here is PubChem BioAssay (NCI).

This is part of a sample that, as a whole, favours compounds with a hit. Of some 83,000 tested, about 20% had one in any assay.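 Treatment: one concentration, 48 hours, 96-well format. Scoring: percent growth, with anything below 10 considered active.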 The source made the active and inactive calls.

This assay deals with MDA-MB-468 breast. Nature of the assay: NCI-60 one-dose screen, 48 h (100 = growth as untreated, 0 = no growth, -100 = all killed). As to conditions: 10 µM unless noted.
On to `CC(C)(O)C(=O)O`, for which the growth was 108% (inactive).
`CCC(C)[C@H](NC(=O)Nc1cc(C(F)(F)F)cc(C(F)(F)F)c1)C(=O)N[C@@H](Cc1cn(C)cn1)C(=O)OC` (stereo not given in full): the growth is -74.1% [100 µM] (active).
Under `N#Cc1nc(-c2ccccc2)oc1N1CCC(CO)C1` (stereo not given) stands 92.5% (inactive); under `NC(=Nc1ccccc1)SCCCSC(N)=Nc1ccccc1`, 85.8% (inactive); under `Cc1sc2c(c1C)c(=O)nc1c(-c3nc(-c4ccc(F)cc4)no3)n[nH]n12`, 110% (inactive).
To `CN(C)C1CCN(C(=O)c2ccc(NC(=O)Nc3ccc(-c4nc(N5CCOCC5)c5cccn5n4)cc3)cc2)CC1` belongs -60.1% (active); to `CC1(C)CC2=C3C=C[C@@H]4[C@@]5(C)CCC(=O)C(C)(C)[C@@H]5CC[C@@]4(C)[C@]3(C)CC[C@@]2(C(=O)O)C[C@H]1O`, 40.3% (inactive).
To `CN(c1ccc(F)cc1)S(=O)(=O)c1ccc(-c2cnc(C3CC3)o2)cc1` belongs -8.39% (active).
In the case of `CC1(C)CC[C@]23CC[C@]4(C)[C@H](CC[C@@H]5[C@@]6(C)CC[C@H](NCO)C(C)(C)[C@@H]6CC[C@]54C)[C@H]2[C@H]1OC3`, the growth is -56.6% (active).
To `O=C(CCl)N1CCCc2ccccc21` belongs 80.9% (inactive); to `CC(=O)O[C@H]1C(=O)[C@@]2(C)C([C@H](OC(=O)c3ccccc3)[C@]3(O)C[C@H](OC(=O)[C@H](O)[C@@H](NC(=O)c4ccccc4)c4ccccc4)C(C)=C1C3(C)C)[C@]1(OC(C)=O)CO[C@@H]1C[C@@H]2O` (stereo not given in full), -11.7% (active); to `Cc1ccccc1C1N=C2Oc3ccccc3C=C2C(=O)N1` (stereo not given), 21.8% (inactive).
Take `COc1ccc(C2CC(c3ccc4c(c3)OCO4)=NN2C=O)cc1` (stereo not given): the growth was 93.3% (inactive).
Under `CCOC(=O)/C(C#N)=C(\C)CCc1ccccc1` stands 76.5% (inactive); under `COc1ccc(-c2csc(NC(=O)c3ccc(Cc4n[nH]c(=O)c5cccnc45)cc3)n2)cc1`, 64.2% (inactive); under `CN1CCCCC1CCN1c2ccccc2Sc2ccc(Br)cc21` (stereo not given), 32.1% (inactive).
Under `C=C1C(=O)O[C@H]2[C@H]1CC/C(COC(=O)c1cc3cc(OC)ccc3[nH]1)=C\CC[C@@]1(C)O[C@@H]21` stands -76.3% (active).
Under `CC(=O)Nc1ccc([I+]c2ccc([N+](=O)[O-])cc2)cc1` stands 41.7% (inactive); under `N#CCCN=Nc1c(O)[nH]c2ccc(F)cc12`, 98.9% (inactive).
With `Cc1ccc2c(c1)Oc1nc(N)c(C#N)c(N)c1C2Sc1ccc(F)cc1` (stereo not given), the growth was -72.6% (active).
Under `O=C1/C(=C/c2ccc(F)c(F)c2)CN(C(=O)C(Cl)Cl)C/C1=C\c1ccc(F)c(F)c1` stands -58.2% (active).
Under `CCOC(=O)CC[C@H](NC(=O)c1ccc(NC)c2ccccc12)C(=O)OCC` stands 95.1% (inactive); under `C=C[Si](OC(C)=O)(OC(C)=O)OC(C)=O`, 109% (inactive); under `Cc1c(F)cc(C(N)=O)cc1NCC(=O)Nc1ccc([N+](=O)[O-])cc1`, 92.4% (inactive).
Under `C#CCNC(=O)c1cccc2c1cc(C)n2-c1nc2c(c(NCc3ccccc3)n1)CCCC2` stands -50.9% (active); under `COc1cc(C2CC(c3cccc(Nc4ccnc5cc(Cl)ccc45)c3)=NN2c2ccccc2)cc(OC)c1OC` (stereo not given), 82.1% (inactive).
For the compound `CCCCCCCCCCCC(=O)NCCCN(C)C`, the growth was 111% (inactive).
Under `COc1cc(Cn2cc3c(c2)-c2onc(CO)c2CC3)cc(OC)c1OC` stands 81.6% (inactive); under `O=Nc1c(-c2c(O)[nH]c3cc(Br)ccc23)[nH]c2ccccc12`, -34.2% (active).
Regarding `COc1cccc(NC(=O)c2sc3nc4c(cc3c2N)C(O)CCC4)c1` (stereo not given), the growth was 48.6% (inactive).
Under `N#Cc1c(N)nnn1Cc1cc(=O)oc2c1ccc1ccccc12` stands 106% (inactive); under `COc1ccc(C(=O)Cn2c(C(=O)c3ccccc3)nc3ccccc32)cc1`, 2.35% (active); under `Clc1ccc(-c2nc(-c3cccs3)no2)cc1`, 44.7% (inactive).
In the case of `O=C1CSc2ccccc2N1`, the growth is 112% (inactive).
To `COc1ccc(C2CC(c3cccc(Nc4ccnc5cc(Cl)ccc45)c3)=NN2C=O)cc1` (stereo not given) belongs 7.85% (active).
As for `COc1ccc(-c2[nH]nc(N)c2-c2cc(OC)c(OC)c(OC)c2)cc1`, the growth is 34% (inactive).
Under `Cn1c2c(Cl)c(Cl)ccc2c2c(C#N)c[nH]c(=O)c21` stands 111% (inactive); under `COc1ccc2nc3cc(Cl)ccc3c(Nc3ccc(N(C)C)cc3)c2c1`, 73.7% (inactive); under `CCCSc1nc(N)nc2nc[nH]c12`, 113% (inactive).
To `CCS(=O)(=O)OCCCl` belongs 94.9% (inactive).
